This is part of a sample that, as a whole, favours compounds with a hit. Of some 83,000 tested, about 20% had one in any assay.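 Negative percent growth values reflect cell death: -40 means 40% of the cells present at the start died, and -100 means all died.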 A number with no mark means an inactive call. The source made the active and inactive calls. The calls were made as follows: active = growth percent below 10; inactive = the rest.

Test in all cases: NCI-60 one-dose screen, 48 h (100 = growth as untreated, 0 = no growth, -100 = all killed)
The subject of assay [1] is DU-145 prostate. The conditions noted are these: 10 µM unless noted.
Assay [2] has as its system K-562 leukemia. To be noted: 10 µM unless noted.
The subject of assay [3] is MALME-3M melanoma. To be noted: 10 µM unless noted.
Assay [4] has as its system MDA-MB-231 breast. To be noted: 10 µM unless noted.
Assay [5] relates to RXF 393 renal. The conditions noted are these: 10 µM unless noted.
The test system of assay [6] is SF-268 CNS. To be noted: 10 µM unless noted.
The subject of assay [7] is SF-295 CNS. To be noted: 10 µM unless noted.
The test system of assay [8] is SF-539 CNS. The conditions noted are these: 10 µM unless noted.
Assay [9] concerns UACC-257 melanoma. To be noted: 10 µM.
The test system of assay [10] is M14 melanoma. To be noted: 10 µM unless noted.

Turning to `O=C(Nc1cccc(Cl)c1)Nc1nc2ccc([N+](=O)[O-])cc2s1`, the growth in assay [1] is 15.2%; in assay [2] it was 4.51% (active); in assay [3], -9.22% (active); in [4], -9.3% (active); in assay [5], -26.4% (active); in assay [6], 9.76% (active). For the same molecule, the growth in assay [7] was -68.9% (active); in assay [8] it was 7.66% (active); in [9], -15.2% (active); in assay [10] it was 0.118% (active).
In the case of `C#CCOc1ccc(C(Nc2cc(Cl)ccc2Cl)c2nnnn2C2CCCCC2)cc1` (stereo not given), the growth in [1] is 97.7%; in assay [2] it was 83.5%; in assay [3], 101%; in assay [4] it was 73.7%; in assay [5], 92.6%; in assay [6], 83.4%. In addition, the growth was 80.7% in assay [7], 95.3% in assay [8], 102% in [9] and 92.2% in [10].
In the case of `CCOC(=O)/C(F)=C/C1CC1CCc1cccc(C(F)(F)F)c1` (stereo not given), the growth in assay [1] is 110%; in assay [2] it was 111%; in assay [3], 106%; in [4] it was 107%; in assay [5] it was 129%; in assay [6] it was 105%. In addition, the growth in [7] was 99.6%; in [8], 99.4%; in [9], 111%; in [10], 98.9%.
Take `Cc1ccc(/C=C/CC(=O)Nc2ccc(C(=O)Nc3ccc(F)cc3N)cc2)cn1`: the growth was 54.3% in [1]; 34% in assay [2]; 41.4% in assay [3]; 69.3% in assay [4]; 74.5% in assay [5]; 60.4% in [6]. Further, the growth in [7] is 69.7%; in [8] it was 55.9%; in assay [9], 52.4%; in assay [10], 56.7%.
`CCCC(=O)NC(c1cccnc1)c1cc(Cl)c2cccnc2c1O` (stereo not given): the growth was 62.9% in [1]; 19.7% in assay [2]; 79.6% in assay [3]; 45.1% in assay [4]; 80.5% in assay [5]; 42.7% in assay [6]. Besides, the growth was 10.8% in assay [7], 38% in [8], 34.9% in assay [9] and 44% in [10].
For `C(=C(\C1=NCCN1)n1cnc2ccccc21)/c1cccc2ccccc12`, the growth in assay [1] is 98.1%; in [2] it was 84.9%; in assay [3] it was 91.7%; in assay [4], 81%; in assay [5], 46.9%; in [6], 85%. In addition, the growth in assay [7] was 76.9%; in assay [8], 91.7%; in [9] it was 94.7%; in assay [10], 70%.
Regarding `Oc1ccc(CSc2nnc(-c3cnccn3)o2)c2cccnc12`, the growth in [1] is 26.1%; in assay [2] it was 10.2%; in assay [3] it was -6.87% (active); in assay [4], 31%; in [5], 20.6%; in assay [6], 22.9%. Further, the growth in [7] was -7.6% (active); in [8] it was 18.6%; in assay [9], 6.92% (active); in [10] it was 28.6%.
On to `O=C(CCCCCCN1CC(=O)N2[C@@H](c3ccc(Cl)c(F)c3)c3[nH]c4ccccc4c3C[C@H]2C1=O)NO`, for which the growth in [1] is 87.8%; in assay [2], 53.7%; in assay [3], 59.8%; in assay [4], 75.9%; in [5], 100%; in assay [6] it was 106%. In addition, the growth is 78.7% in [7], 83.8% in [8], 82% in assay [9] and 82.4% in assay [10].
Regarding `COc1ccc(CCN2C(=O)CSC2=S)cc1OC`, the growth in assay [1] is 18.9%; in [2], 64.8%; in assay [3] it was 95.6%; in assay [4] it was 80.4%; in assay [5], 59.2%; in assay [6], 100%. The growth was 102% in assay [7], 93.9% in assay [8], 96.4% in assay [9] and 94.3% in assay [10].
Turning to `NC(N)=NS(=O)(=O)c1ccc(N=NC2C(=O)NN(c3ccccc3)C2=O)cc1` (stereo not given), the growth in assay [1] was 104%; in assay [2], 107%; in [3] it was 101%; in assay [4], 94.9%; in assay [5] it was 106%; in assay [6], 102%. Also, the growth is 104% in assay [7], 94.8% in assay [8], 120% in assay [9] and 99.5% in assay [10].
As to `C/C(=N\NC(=O)CSc1nc2sc3c(c2c(=O)n1-c1ccccc1)CCC(C)C3)c1ccc(Cl)cc1` (stereo not given), the growth was 22.8% in assay [1]; 16.5% in assay [2]; 29.1% in assay [3]; 39.8% in assay [4]; -23.3% (active) in assay [5]; 23.8% in assay [6]. In addition, the growth in assay [7] is 40.9%; in [8], 18.5%; in assay [9] it was 75%; in assay [10], -34% (active).
As for `CCN(CC)Cc1c(-c2cccc(OC(F)(F)F)c2)[nH]c2ccc(N3CCCC3)cc2c1=O`, the growth in assay [1] was 99.7%; in assay [2], 87.8%; in [3], 86%; in assay [4], 87%; in assay [5], 74.1%; in assay [6], 89.1%. The growth in assay [7] is 102%; in [8] it was 95%; in assay [9] it was 91.3%; in assay [10], 96.9%.
Regarding `COc1cc2oc(-c3cccc(NC(=O)c4cc(NC(=O)[C@H](C)N)ccc4Cl)c3)cc(=O)c2c(OC)c1OC`, the growth in assay [1] was 95.2%; in [2], 78.8%; in [3] it was 111%; in assay [4], 82.4%; in assay [5], 84.8%; in assay [6], 92.2%. In addition, the growth in assay [7] was 92.3%; in assay [8], 91.1%; in assay [9], 129%; in [10] it was 115%.
For `COc1cc(/C=N/n2cnc3oc(-c4ccccc4)cc3c2=N)cc(CN2CCN(C)CC2)c1O`, the growth in [1] was 110%; in assay [2] it was 26.3%; in [3] it was 113%; in [4] it was 79.3%; in assay [5], 27.7%; in [6], 93.6%. The growth in [7] was 109%; in assay [8] it was 94%; in assay [9], 106%; in [10], 103%.
For the molecule `NC(=S)N/N=C(/C=C/c1cn(-c2ccccc2)nc1-c1ccc(Cl)cc1)c1cc2ccccc2oc1=O`, the growth in [1] is 57.7%; in assay [2], 20.8%; in assay [3], 71.2%; in assay [4], 48.9%; in assay [5], 106%; in assay [6], 52.9%. Also, the growth in assay [7] is 25.2%; in assay [8], 51.1%; in assay [9] it was 76.3%; in assay [10], 54.1%.
With `COC(=O)c1c(C(=O)OC)c2n(CC(=O)Nc3cccc4cccnc34)c3ccccc3n2c1C(=O)c1ccc(C)cc1`, the growth is 105% in assay [1]; 91.2% in assay [2]; 97.7% in [3]; 88.4% in assay [4]; 97.8% in assay [5]; 97.2% in assay [6]. Moreover, the growth in assay [7] is 95.1%; in [8], 106%; in assay [9] it was 104%; in [10], 99.9%.
Take `Cn1cc2c(c1)-c1c(sc3nc(-c4ccc(NC(=O)Nc5cc(C(C)(C)C)on5)cc4)cn13)CC2`: the growth in [1] is 57.9%; in assay [2], 15.3%; in [3] it was 66.2%; in [4], 49.8%; in [5], -23.4% (active); in assay [6], 50.5%. Further, the growth in assay [7] is -41% (active); in assay [8], 22.3%; in assay [9], 93.1%; in assay [10] it was 60.5%.
Turning to `COc1ccc(-c2nnc(SCc3ccc(O)c4ncccc34)o2)cc1`, the growth in assay [1] is 32.7%; in assay [2] it was 16.3%; in assay [3] it was 50%; in [4] it was 52.1%; in assay [5] it was 60.2%; in [6] it was 30.9%. The growth is 15.6% in assay [7], 27.2% in assay [8], 28.3% in assay [9] and 31.4% in [10].
Turning to `C=C(C)C(=O)O[C@H]1C[C@@]2(C)OC(=CC2=O)[C@H](C)[C@H](O)[C@H]2OC(=O)C(=C)[C@@H]21`, the growth is 73.2% in assay [1]; 20.4% in assay [2]; 48.3% in assay [3]; 76.6% in [4]; 22.2% in assay [5]; 79.8% in [6]. Also, the growth in assay [7] was 93.8%; in assay [8], 74.7%; in assay [9], 67%; in assay [10], 71.7%.
Take `Cc1cnc2nc(NN)[nH]n12`: the growth in assay [1] is 109%; in assay [2], 103%; in assay [3], 102%; in assay [4] it was 106%; in assay [5], 119%; in [6] it was 99.8%. The growth was 95.2% in [7], 100% in assay [8], 101% in assay [9] and 101% in [10].
With `O=C(Nc1ccccc1)Nc1nc2ccc([N+](=O)[O-])cc2s1`, the growth is 14.7% in [1]; 5.58% (active) in assay [2]; -10.8% (active) in assay [3]; -5.6% (active) in assay [4]; -21.6% (active) in assay [5]; 13.4% in [6]. For the same molecule, the growth is 2.83% (active) in assay [7], 9.38% (active) in [8], -8.53% (active) in assay [9] and 13% in [10].
Consider `COc1ccc(NC2=C(Cl)C(=O)C(C)=C(C)C2=O)cc1`, for which the growth in assay [1] was 106%; in assay [2], 5.78% (active); in assay [3], 99.8%; in [4], -15.1% (active); in [5], 100%; in assay [6], 96%. The growth is 100% in assay [7], 103% in [8], 85.5% in assay [9] and 95.5% in assay [10].
In the case of `CCCCCCCCNC(=O)c1ccc(Cn2c(CCCC)nc3c(N)nc4ccccc4c32)cc1`, the growth in [1] is 27.7%; in assay [2], -59.9% (active); in assay [3], -82.9% (active); in assay [4], -71.6% (active); in assay [5], 23.3%; in assay [6], 53.7%. Moreover, the growth in [7] is -80.8% (active); in [8], -87.1% (active); in assay [9], -70.3% (active); in [10], -80.4% (active).
In the case of `C#C[C@]1(O)CC[C@H]2[C@@H]3CC=C4c5sc(Nc6nc(C)cc(OC)n6)nc5CC[C@]4(C)[C@H]3CC[C@@]21C`, the growth in assay [1] was 61.4%; in assay [2], 14%; in [3], 24%; in assay [4], 56.1%; in [5], -34.9% (active); in assay [6] it was 35.8%. Besides, the growth in assay [7] was -60% (active); in assay [8], -14.8% (active); in [9], 46.1%; in [10] it was 27%.
With `Cc1ccc(-c2csc(N/N=C/c3nc4ccccc4n3C3CC3)n2)cc1`, the growth in assay [1] is 105%; in assay [2], -55.8% (active); in assay [3], -72.9% (active); in assay [4] it was 80.4%; in assay [5], 71.6%; in [6], 80.1%. Further, the growth was 96.8% in assay [7], 66% in assay [8], 79.7% in assay [9] and 89% in assay [10].
With `CCCC(=O)NC(c1cccnc1)c1cc(C(C)=O)c2cccnc2c1O` (stereo not given), the growth in [1] is 39.9%; in assay [2] it was 32.2%; in assay [3], 38.8%; in [4] it was 36.9%; in assay [5], 31.7%; in assay [6], 27.2%. Further, the growth in [7] is 13.9%; in assay [8], 25.1%; in assay [9], 42.4%; in [10], 12.7%.

(Values after PubChem BioAssay (NCI).)
